Source: PubChem (National Center for Advancing Translational Sciences (NCATS))
SW480 rerep: induces DNA re-replication in SW480 colon adenocarcinoma cells. SW480 DNA re-replication, Hoechst DNA content imaging, 48 h. Potency, µM (series often up to 46.1 µM), without a hit: top-dose re-replication activation, actives largely listed as activators. 340,000 compounds, 1.8% hits. AID 624297; further: % of control where 0% means no effect; nearly all actives have a fitted effect of over 55% in size
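Readout is total intensity of Hoechst-stained nuclei, excited at 405 nm and collected at 500-530 nm. Compound treatment lasted 48 hr at 37 C in 5% CO2 before staining.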
KB-V1 cytotox: kills drug-selected multidrug resistant KB-V1 cells. KB-V1 MDR cells viability, CellTiter-Glo, 72 h. Potency, µM (highest dose often 46.1 µM), hits mostly cytotoxic. 400,000 compounds, 3.4% hits; further: on the % scale 0 is the no-effect control and ±100 the full control effect; nearly all actives have a fitted effect of over 60% in size
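Drug-selected KB-V1 cells, grown in DMEM lacking phenol red with 10% FBS, receive compound titrations; after three days at 37 degrees C, surviving cell ATP is quantified by CellTiter-Glo luminescence and responses normalized and curve-fitted.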
MCF10A rerep: DNA re-replication induction in MCF 10a cells; MCF 10A DNA re-replication, Hoechst nuclear intensity, 48 h; Potency, µM (top dose mostly 46.1 µM), for the others: top-dose activity, positive = re-replication, most hits filed as activators; 350,000 compounds, 2.9% hits; further: % of control where 0% means no effect; nearly all actives have a fitted effect of over 50% in size
HT1080 IDH1KD tx: toxicity to HT-1080 IDH1 knockdown cells (counter line); HT-1080 IDH1 knockdown viability, ATP luminescence, 48 h; Potency, µM (titrated, usually from 46.1 µM), without a hit: top-dose activity, negative = toxicity, usual class: cytotoxic; 360,000 compounds, 2% hits; AID 686971;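 further: 0% = DMSO wells and -100% = cell-free medium wells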
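Assay cells: HT-1080 with IDH1 knockdown, 750 per well, RPMI/5% FBS. Exposure: 48 h at 37 °C following 2 h pre-incubation. Read: CellTiter-Glo luminescence; fitted concentration-response, curve class assigned.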
KB-3-1 cytotox: kills parental KB-3-1 adenocarcinoma cells. 400,000 compounds, 1.4% hits. Potency, µM (doses to about 46.1 µM), hits mostly cytotoxic. KB-3-1 viability, CellTiter-Glo ATP luminescence, 72 h; further: on the % scale 0 is the no-effect control and ±100 the full control effect; nearly all actives have a fitted effect of over 60% in size
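72 h, 37 °C compound treatment of KB-3-1 parental cells; CellTiter-Glo added, 10 min, luminescence read. Data corrected against DMSO-only plates and normalized before curve fitting.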
HT1080NT lethal: kills 2HG-producing HT-1080-NT fibrosarcoma cells; 360,000 compounds, 1.6% hits; AID 686970; Potency, µM (doses to about 46.1 µM), inactives show at the highest dose activity, negative = less viability, most hits filed as cytotoxic; HT-1080-NT fibrosarcoma viability, CellTiter-Glo ATP luminescence, 48 h;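 further: NT is the 2HG producing partner of a matched IDH1 knockdown line; 0% = DMSO-treated cells and -100% = media-only wells without cells; nearly all actives have a fitted effect of over 55% in size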
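750 cells/well, RPMI + 5% FBS; 2 h settle, compound pin-transfer, 48 h at 37 degrees C. CellTiter-Glo 10 min RT, luminescence. Normalized to DMSO and media-only wells.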
* = called active by the depositor; i = inactive; ? = inconclusive; . = no result given; ! = a repeat was not active; [ ] = dose if it differs, or a comment. Most compounds without a hit are left out; they make up all but 7.9% or so of the library. The call rests on the fitted dose curve; in most records, active means well fitted curve in the direction sought with a large enough effect; inconclusive means small, poorly fitted or top-dose-only effect, or another doubt; inactive means no such curve, though single readings can be large; an effect the other way counts as inactive or inconclusive. Potency means the concentration at half of the fitted maximal effect.

SMILES | SW480 rerep | KB-V1 cytotox | MCF10A rerep | HT1080 IDH1KD tx | KB-3-1 cytotox | HT1080NT lethal
COc1ccc(C(=O)C2CCN(S(=O)(=O)c3ccc4c(c3)OCCO4)CC2)cc1 | -2% | 23µM* | 11% | ? | ? | -28%
Cc1ccc(OCC(=O)Nc2ccc3c4c(cccc24)CC3)c(C)c1 | 26% | i | -1% | 20% | i | 17%
Cn1c(CNc2ccc(Cl)cc2)nc2ccccc21 | -5% | 21µM* | 2% | -2%[9.24 µM] | i | -17%
Cc1cccc(-c2noc(CCCC(=O)Nc3ccc(C(N)=O)cc3)n2)c1 | -8% | i | -2% | -25% | i | 10%
CC(C)Cc1nnc(NC(=O)CCC(=O)N2CCN(c3ccccn3)CC2)s1 | -4% | i | 21% | 4% | i | -4%
O=C1C(Cl)=C(NCCN2CCOCC2)C(=O)c2ccccc21 | ? | ? | 86% | 18µM* | ? | ?
COc1ccc(-n2nnnc2SCC(=O)NC2CC2)cc1 | -24% | i | -8% | -3% | i | 2%
COC(=O)c1ccc(CSc2ccc3nnc(-c4ccc(OC)c(OC)c4)n3n2)o1 | -18% | 7.3µM* | -1% | 3% | i | 6%
CCSc1cnn(-c2ccccc2)c(=O)c1SCC | 0% | i | 4% | 5% | i | 1%
CCCCN(CCC#N)c1ccc(/C=C/c2ccnc3ccccc23)cc1 | . | 18µM* | . | . | ? | .
CSc1ccccc1NC(=O)Nc1cccc(Cl)c1 | 15% | 16µM* | ? | 2% | ? | 7%
O=C(Nc1ccncc1)C1CCN(S(=O)(=O)c2ccc(Cl)c(C(F)(F)F)c2)CC1 | 0% | ? | ? | -18% | 5.8µM* | 2%[9.24 µM]
CCOc1ccc(Br)cc1S(=O)(=O)Nc1cccc(S(=O)(=O)N(C)c2ccccc2)c1 | 8% | 4.1µM* | ? | -27% | ? | -9%
O=C(NCCc1csc(-c2cccnc2)n1)c1cccs1 | -19% | i | 4% | 9% | i | 8%
COc1cc(-c2cnc3c(NC=O)cc(-c4ccc(C)cc4)cn23)cc(OC)c1OC | . | 0.58µM* | . | ? | 0.16µM* | ?
COC(=O)c1c(C)oc2ccc(N(C(=O)c3ccncc3)S(=O)(=O)c3ccc(Br)cc3)cc12 | . | i | . | . | i | .
S=C1NC2=C(CCCC2=C2SCCCS2)C(c2ccccc2)N1 (stereo not given) | 4% | i | 1% | 12% | i | 0%
COc1ccccc1NC(=O)c1ccc([N+](=O)[O-])cc1[N+](=O)[O-] | 4% | i | 3% | 0% | i | -3%
CCCCCCn1c(CN2CCC(C)CC2)nc2c1c(=O)n(C)c(=O)n2C | 0% | i | 3% | -5% | i | 14%
COC(=O)C1=C(C)NC(C)=C(C(=O)OC)C1c1ccc(-c2cccc(Cl)c2Cl)o1 | 14% | 16µM* | ? | -28% | i | -18%
Cc1nn(Cc2ccc(Cl)cc2)c(C)c1NC(=O)C(c1ccccc1)c1ccccc1 | 3% | 12µM* | ? | 1% | i | 7%
O=C(CSc1nc(-c2ccc(F)cc2)[nH]c1-c1ccc(F)cc1)Nc1ccc2c(c1)OCO2 | . | i | . | . | ? | .
CN(C)/C=C/C(=O)c1cccc(Cl)c1 | 0% | i | 5.8µM* | 2% | i | 0%
COc1cc(-c2cnc3c(NC=O)cc(-c4cccc(NC(C)=O)c4)cn23)cc(OC)c1OC | . | i | . | ? | 0.37µM* | ?
O=C(Nc1ccccc1N1CCCCC1)c1ccc(F)cc1 | -4% | i | 19% | -5% | i | 0%
SMILES | SW480 rerep | KB-V1 cytotox | MCF10A rerep | HT1080 IDH1KD tx | KB-3-1 cytotox | HT1080NT lethal
O=C(CSc1nc(C2CC2)nc2ccccc12)Nc1ccccc1 | 0% | i | -5% | 1% | i | -14%
Cc1ccc(C)c(NC(=O)CSc2nnc(CNC(=O)c3cccs3)o2)c1 | -5% | i | -11% | 0% | i | 8%
CCc1cc2cc(C(=O)N3CCN(c4ccccc4)CC3)sc2s1 | 16% | i | 15% | 10% | i | 10%
O=C(CN1CCN(c2ncc(C(F)(F)F)cc2Cl)CC1)NCCNc1ncc(C(F)(F)F)cc1Cl | ? | ? | 18µM* | 18µM* | i | ?
CN1CCN(Cc2nc3c([nH]2)c(=O)[nH]c(=O)n3C)CC1 | -4% | i | -179%[0.0737 µM] | -3% | i | 1%
Cc1ccc(C(=O)NCCc2csc(-c3cccnc3)n2)cc1 | -12% | i | -2% | 13% | i | -4%
C=CCn1c(SCc2nc3ccccc3[nH]2)nnc1-c1ccccn1 | 7% | i | 4% | 2% | i | -2%
CCCCOc1ccc(CNC(=O)c2ccc(-c3nc(CN4CCc5ccccc54)c(C)o3)cc2)cc1 | . | ? | . | . | 18µM* | .
CC(Oc1ccc2ccccc2c1)C(=O)N/N=C/c1cccnc1 (stereo not given) | -7% | i | 11% | -12% | i | -8%
CC(C)c1ccc(N(C(=O)c2csnn2)C(C(=O)NC(C)(C)C)c2cccnc2)cc1 (stereo not given) | -3% | i | -3% | -1% | i | -13%
CCOC(=O)/C=c1\s/c(=C\c2ccccc2C)c(=O)n1CC(=O)NCc1ccc2c(c1)OCO2 | ? | 3.3µM* | ? | ? | i | ?
FC(F)(F)c1cccc(-c2nc3nc(Cl)c(Cl)nc3[nH]2)c1 | ? | ? | ? | ? | 2.6µM*! | ?
COc1ccc(NC2=CC(c3cccc(OC)c3)N(c3ccc(OC)cc3)C2=O)cc1 (stereo not given) | 4% | i | 0% | 1% | i | -9%
OCCN1CCN(c2nc(-c3ccccc3)c3cc(Br)ccc3n2)CC1 | 21µM* | i | 18µM* | 23µM* | i | ?
CSCCC(NC(=O)c1ccccc1)C(=O)NNC(=O)c1csc(N2CCOCC2)n1 (stereo not given) | -14% | i | 0% | -1% | i | -10%
O=C(NNC(=O)c1ccc(SCC2CCCO2)c([N+](=O)[O-])c1)c1ccc(Cl)c([N+](=O)[O-])c1 (stereo not given) | 7% | i | ? | ? | i | ?
CC(OC(=O)c1ccc(Cl)nc1)C(=O)Nc1ccc(S(=O)(=O)N2CCCC2)cc1 (stereo not given) | -6% | ? | 4% | 3% | i | -2%
Nc1ccn([C@@H]2O[C@H](CNCc3cc(Cl)ccc3OCc3ccc(Cl)cc3)[C@@H](O)[C@H]2O)c(=O)n1 | . | i | . | -1% | i | 1%
